From PubChem BioAssay (EPA / NIEHS)
The source made the active and inactive calls. Rule for the calls: active = hit-call score of the fitted dose curve at least 0.9, where 1 is the maximum; inactive = score below 0.9.

Assays:
[1] = read-out: Tissue plasminogen activator (tPA), PLAT (gene 5327); assay: BSK_BE3C_tPA: BioMAP Diversity Plus: BE3C Assay for Tissue plasminogen activator (tPA) Biomarker Activity (AID 2283041); conditions: primary human bronchial epithelial cells; actives raise or lower the signal;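 for outcome: tPA level quantified by ELISA one day after compound addition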
Method in brief: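 Primary human bronchial epithelial cells in the BE3C system, exposed to compound for 24 h. tPA was quantified by ELISA; DMSO served as baseline, with gain or loss of signal fitted. Cytotoxicity checked in parallel cultures by SRB total-protein staining.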

[2] = read-out: Interleukin-8 (IL8), CXCL8 (gene 3576); assay: BSK_CASM3C_IL8: BioMAP Diversity Plus: CASM3C Assay for Interleukin-8 (IL8) Biomarker Activity (AID 2283042); conditions: primary human coronary artery smooth muscle cells; actives raise or lower the signal;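 note: IL-8 protein level quantified by ELISA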
[3] = read-out: Human Leukocyte Antigen - DR isotype (HLADR), HLA-DRA (gene 3122); assay: BSK_CASM3C_HLADR: BioMAP Diversity Plus: CASM3C Assay for Human Leukocyte Antigen - DR isotype (HLADR) Biomarker Activity (AID 2283043); conditions: primary human coronary artery smooth muscle cells; actives raise or lower the signal;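 note: cell-surface HLA-DR protein level quantified by ELISA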
[4] = read-out: Macrophage colony-stimulating factor (MCSF), CSF1 (gene 1435); assay: BSK_CASM3C_MCSF: BioMAP Diversity Plus: CASM3C Assay for Macrophage colony-stimulating factor (MCSF) Biomarker Activity (AID 2283044); conditions: primary human coronary artery smooth muscle cells; actives raise or lower the signal;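 note: M-CSF protein amount quantified by ELISA after 24 h exposure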
[5] = read-out: Low-density lipoprotein receptor (LDLR), LDLR (gene 3949); assay: BSK_CASM3C_LDLR: BioMAP Diversity Plus: CASM3C Assay for Low-density lipoprotein receptor (LDLR) Biomarker Activity (AID 2283045); conditions: primary human coronary artery smooth muscle cells; actives raise or lower the signal;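 note: LDLR protein level on the cell surface quantified by ELISA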
[6] = read-out: Monocyte Chemoattractant Protein-1 (MCP1), CCL2 (gene 6347); assay: BSK_CASM3C_MCP1: BioMAP Diversity Plus: CASM3C Assay for Monocyte Chemoattractant Protein-1 (MCP1) Biomarker Activity (AID 2283046); conditions: primary human coronary artery smooth muscle cells; actives raise or lower the signal;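 note: MCP-1 level quantified by ELISA 24 h after dosing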
[7] = BSK_CASM3C_Proliferation: Cell Proliferation Assessment in the BioMAP Diversity Plus: CASM3C Assay (AID 2283047); conditions: primary human coronary artery smooth muscle cells;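 note: sulforhodamine B total protein stain as relative cell number at 560 nm; sub-confluent cells exposed 48 h before staining; fitted both ways against DMSO so gain or loss of cell number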
[8] = read-out: Monokine induced gamma interferon (MIG), CXCL9 (gene 4283); assay: BSK_CASM3C_MIG: BioMAP Diversity Plus: CASM3C Assay for Monokine induced gamma interferon (MIG) Biomarker Activity (AID 2283048); conditions: primary human coronary artery smooth muscle cells; actives raise or lower the signal;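 note: MIG protein level measured by ELISA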
[9] = read-out: serum amyloid A (SAA), SAA1 (gene 6288); assay: BSK_CASM3C_SAA: BioMAP Diversity Plus: CASM3C Assay for serum amyloid A (SAA) Biomarker Activity (AID 2283049); conditions: primary human coronary artery smooth muscle cells; actives raise or lower the signal;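 note: SAA protein level quantified by ELISA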
[10] = BSK_CASM3C_SRB: Viability Assessment in the BioMAP Diversity Plus: CASM3C Assay (AID 2283050); conditions: primary human coronary artery smooth muscle cells

SMILES	outcome [1]	outcome [2]	outcome [3]	outcome [4]	outcome [5]	outcome [6]	outcome [7]	outcome [8]	outcome [9]	outcome [10]	AC50 [5]	AC50 [7]	AC50 [6]	AC50 [1]	AC50 [2]	AC50 [3]	AC50 [4]	AC50 [10]
Clc1nc(Cl)nc(Nc2ccccc2Cl)n1	inactive	inactive	inactive	inactive	inactive	inactive	inactive	inactive	inactive	inactive								
COP(=O)(OC)O/C(C)=C/C(=O)N(C)C	inactive	inactive	inactive	inactive	inactive	inactive	inactive	inactive	inactive	inactive								
CO/N=C(/C1=NOCCO1)c1ccccc1Oc1ncnc(Oc2ccccc2Cl)c1F	inactive	inactive	inactive	inactive		inactive		inactive	inactive	inactive	13.5 µM (active)	12.9 µM (active)						
CCNC(=O)NC(=O)C(C#N)=NOC	inactive	inactive	inactive	inactive	inactive		inactive	inactive	inactive	inactive			1.98 µM (active)					
CS(=O)(=O)c1ccc(C(=O)C2C(=O)CCCC2=O)c([N+](=O)[O-])c1	inactive	inactive	inactive	inactive	inactive	inactive	inactive	inactive	inactive	inactive								
CNC(=O)Oc1cccc2ccccc12	inactive	inactive	inactive	inactive	inactive	inactive		inactive	inactive	inactive		26.2 µM (active)						
CCCCOCN(C(=O)CCl)c1c(CC)cccc1CC					inactive			inactive	inactive			27.4 µM (active)	33.2 µM (active)	36.9 µM (active)	5.08 µM (active)	26.1 µM (active)	28.8 µM (active)	31.4 µM (active)
COC(=O)NS(=O)(=O)c1ccc(N)cc1	inactive	inactive	inactive	inactive	inactive	inactive	inactive	inactive	inactive	inactive								
Cc1cnc(C2=NC(C)(C(C)C)C(=O)N2)c(C(=O)O)c1 (centres undefined)	inactive	inactive	inactive	inactive	inactive	inactive	inactive	inactive	inactive	inactive								
CC(C)N1C(=O)c2ccccc2NS1(=O)=O	inactive	inactive	inactive	inactive	inactive		inactive	inactive	inactive	inactive								
COc1ccc(-c2ccccc2)cc1NNC(=O)OC(C)C	inactive	inactive	inactive	inactive	inactive	inactive	inactive	inactive	inactive	inactive								
CC1(C)C(C(=O)OC(C#N)c2cccc(Oc3ccccc3)c2)C1(C)C (centres undefined)	inactive	inactive	inactive	inactive	inactive	inactive		inactive	inactive	inactive		13.2 µM (active)						
Cc1nc(N(C)C)nc(OC(=O)N(C)C)c1C	inactive	inactive	inactive	inactive	inactive	inactive	inactive	inactive	inactive	inactive								
Cn1c(-c2ccccc2)cc(-c2ccccc2)[n+]1C	inactive	inactive	inactive	inactive	inactive	inactive	inactive	inactive	inactive	inactive								
COc1cc(Cl)c(OC)cc1Cl	inactive	inactive	inactive	inactive	inactive	inactive	inactive	inactive	inactive	inactive								
